Data on 15 molecules can be found in PubChem BioAssay (NCI).

The structures appear in SMILES notation. Compounds without any hit were thinned out: in the full panel of roughly 83,000, 20% have a hit.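 For each line, cells grew in 96-well plates with the test compound present at a single concentration for 48 hours.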 Unmarked numbers belong to inactive results. Active and inactive are the calls of the source. The calls were made as follows: active = growth percent below 10; inactive = the rest.

This experiment relates to PC-3 prostate. The experiment is described as follows: NCI-60 one-dose screen, 48 h (100 = growth as untreated, 0 = no growth, -100 = all killed). Particulars: 10 µM unless noted.
As to `O=C(Nc1ccc(Oc2ccc(Nc3nc4ccccc4s3)cc2)cc1)Nc1ccc(Cl)c(C(F)(F)F)c1`, the growth is 3.08% (active).

Take `C[C@]12CCc3nc(Nc4ccc(O)cc4)sc3C1=CC[C@@H]1[C@@H]2CC[C@]2(C)/C(=N/NC(N)=S)CC[C@@H]12`: the growth was -33.7% (active).

Turning to `Cc1cc(N=Nc2ccc(-c3ccc(N=Nc4ccc(O)c(C(=O)O)c4)cc3)cc2)c(N)c(N=Nc2ccc(C(=O)O)cc2)c1N`, the growth was 78.1%. For `c1ccc2c(c1)cnc1ccccc12` the value was 102%; for `Cc1cc(C)c2c(n1)sc1c(Nc3ccc(OCc4ccccc4)cc3)ncnc12`, 96.2%. Take `COc1ccc2[nH]c(C(=O)OCc3ccc4cccc(O)c4n3)cc2c1`: the growth was -55.7% (active). Next, `Cc1ccc2oc(=O)cc(-c3nc4ccc([N+](=O)[O-])cc4[nH]3)c2c1`: 48.9%; `Cc1nc2ccc(Nc3nc(Cl)nc(N4CCOCC4)n3)cc2n1Cc1ccccc1`: 87.1%.

For `CC(=O)c1c(O)c(C)c(O)c2c1OC1=CC(=O)/C(=C(/C)N)C(=O)C12C` (stereo not given), the growth is 85.1%. For `O=C(CI)NCCNc1cccc2c(S(=O)(=O)O)cccc12` the value was 102%. Turning to `O=c1[nH]cnc2nc[nH]c12`, the growth is 135%. Next, `CCN(CC)C(Cl)=Nc1ccc(Cl)cc1`: 103%; `c1ccc2c(Cc3csc4ccccc34)csc2c1`: 85.2%. For `COS(=O)(=O)CCN(CCOS(C)(=O)=O)S(C)(=O)=O` the value was 94.8%.

For `COc1cc(C2CC(c3cccc(Nc4ccnc5cc(Cl)ccc45)c3)=NN2c2ccccc2)cc(OC)c1OC` (stereo not given), the growth is 55.2%.
